Measurements reported in the supplement of paper PMC10338343.
± gives the standard deviation.

How the values were obtained:
[1] = tested on: MILI (PIWIL2) piRISC loaded with L1MC piRNA (26 nt); assay: pre-steady-state target cleavage rate (min^-1); guide: L1MC piRNA 5'p-UAACUAAAUACUAUGCAAGCUGUAGG; higher = faster piRNA-guided slicing of the target
In short: (§1)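 Active affinity-purified piRISC (1 nM) loaded with one synthetic guide was mixed with a transcribed, DNA-blocked target RNA library (0.1 nM), with or without 500 nM GTSF1 partner protein, in HEPES–potassium acetate buffer at 33 °C for 0–8 or 0–960 min. Uncleaved targets were sequenced, normalised to depth and to weakly complementary targets, and pooled across three trials, with k3 capped at 0.0001 min^-1. The pre-steady-state cleavage rate was determined with a burst-and-steady-state fit.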

[2] = tested on: EfPiwi piRISC loaded with L1MC piRNA (26 nt); assay: pre-steady-state target cleavage rate (min^-1); auxiliary factor: 500 nM Ephydatia muelleri Gtsf1; guide: L1MC piRNA 5'p-UAACUAAAUACUAUGCAAGCUGUAGG; MIWI and MILI are mouse PIWI proteins and EfPiwi is from a freshwater sponge; tags in brackets are library labels; higher = faster piRNA-guided slicing of the target
In short: as §1

[3] = auxiliary factor: 500 nM mouse GTSF1
[4] = auxiliary factor: none (no GTSF1)

Row | Sequence | pre-steady-state target cleavage rate [1, 3] | pre-steady-state target cleavage rate [1, 4] | pre-steady-state target cleavage rate [2]
1 | UCCUGGAACAGCUUCAUAGUAUUUAGUUA | 0.252 ± 0.015 | 0.00361 ± 0.0026 | 0.0107 ± 0.0034
2 | UCCUGGAUGAGCUUGCAUAGUAUUUAAGUUA | 0.153 ± 0.025 | 0.00993 ± 0.0029 | 0.0082 ± 0.0031
3 | UCCUGCUACAGCUUGCACAGUAUUUAGUUA | 0.157 ± 0.015 | 0.00803 ± 0.0023 | 0.0133 ± 0.0041
4 | UCCUGGAACAGCAUGCAUAGUAUUUAGUUA | 0.256 ± 0.02 | 0.00812 ± 0.0028 | 0.0466 ± 0.011
5 | UCCUGGAACAGCUUGACAUAGUAUUUAGUUA | 0.213 ± 0.016 | 0.00586 ± 0.0022 | 0.013 ± 0.004
6 | UCCUCCUACAGCUAGCAUAGUAUUUAGUUA | 0.27 ± 0.019 | 0.00812 ± 0.0022 | 0.0119 ± 0.0038
7 | UCCUGCUACGGCUUGCAUAGUAUUUAGUUA | 0.276 ± 0.021 | 0.00977 ± 0.0025 | 0.00972 ± 0.0027
8 | UCCUGGAUCAGCUAUGCAUAGUAUUUAGUUA | 0.281 ± 0.019 | 0.0057 ± 0.0026 | 0.106 ± 0.02
9 | UCCUCCUGACAGCUUGCAUAGUAUUUAGUUA | 0.217 ± 0.018 | 0.00896 ± 0.0026 | 0.0255 ± 0.008
10 | UCCUGCAACAGCUUGCAUAGUAUAUAGUUA | 0.36 ± 0.038 | 0.00582 ± 0.0026 | 0.00844 ± 0.0024
11 | UCCUGCUACAGGAUGCAUAGUAUUUAGUUA | 0.271 ± 0.0083 | 0.00941 ± 0.0024 | 0.0191 ± 0.0043
12 | UCCUGGAACGGCUUGCAUAGUAUUUAGUUA | 0.259 ± 0.017 | 0.0129 ± 0.0024 | 0.0243 ± 0.0075
13 | UCCUCCUACUCGUUGCAUAGUAUUUAGUAA | 0.176 ± 0.024 | 0.00408 ± 0.0019 | 0.00477 ± 0.0029
14 | UCCUGGAUCAGCUUGGCAUAGUAUUUAGUUA | 0.3 ± 0.061 | 0.00341 ± 0.0025 | 0.0127 ± 0.0034
15 | UCCUGGAACAGCUUGCGUAGUAUUUAGUUA | 0.277 ± 0.016 | 0.00716 ± 0.0018 | 0.00807 ± 0.0034
16 | UCCUGCUACAGCUUGCAUAGUACUUUAGUUA | 0.194 ± 0.025 | 0.00825 ± 0.0022 | 0.00465 ± 0.0015
17 | UCCUGGAUGUGCUUCGCAUAGUAUUUAGUUA | 0.155 ± 0.023 | 0.00505 ± 0.0021 | 0.0132 ± 0.0048
